# Several values for one entry are separate records, joined by “and”; a condition that tells them apart may be missing. Equal entries are not always repeated. Inconclusive results are not listed. A call without a number means that no potency is given here. More than one record can exist for a structure, and the calls need not agree. Activity calls are given as the source filed them. Unless noted, calls follow the shape of the full dose curve.
# Experiments:
# [1] = Nuclear factor erythroid 2-related factor 2/antioxidant responsive element (Nrf2/ARE) small molecule agonists: qHTS cell viability counter screen in human keratinocytes (AID 1919968; active = well fitted curve in the direction sought with a large enough effect in the repeat runs; an effect the other way counts as inactive or inconclusive; also: nearly all actives have a fitted effect of over 55% in size; also: potency is read from the fitted curve at half-maximal effect)
# How it was run: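 KeratinoSens HaCaT cells, 1,500/well, preincubated 5 h, then exposed to compounds in DMSO for 23 h at 37 C/5% CO2. Viability read as CellTiter-Fluor fluorescence after 1 h, in the same wells as the ARE-luciferase read.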
# [2] = Nuclear factor erythroid 2-related factor 2/antioxidant responsive element (Nrf2/ARE) small molecule agonists: luciferase reporter gene qHTS assay in human keratinocytes (AID 1919969); also: nearly all actives have a fitted effect of over 35% in size
# [3] = target: Gonadotropin-releasing hormone receptor (Homo sapiens) (UniProt P30968); test: Human gonadotropin-releasing hormone receptor (GnRHR) small molecule agonists, calcium flux assay in GnRHR-HEK293 cells (AID 1920063); also: nearly all actives have a fitted effect of over 35% in size
# How it was run: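 HEK293 cells stably expressing human GnRHR were dye-loaded for 1 h at 37 C. Compound was added in agonist mode and fluorescence (Ex/Em 480/540) recorded kinetically for 3 min. Fifteen concentrations, triplicates.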
# [4] = target: KiSS-1 receptor (Homo sapiens) (UniProt Q969F8); test: Human kisspeptin (KISS1R) small molecule agonists, calcium flux assay in KISS1R-HEK293 cells (AID 1920064; active = well fitted curve in the direction sought with a large enough effect in the repeat runs; an effect the other way counts as inactive or inconclusive)
# How it was run: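 HEK293 cells stably expressing human KISS1R were loaded with calcium dye for 1 h at 37 C, then given compound; fluorescence (Ex/Em 480/540) was read kinetically for 3 min. Fifteen concentrations, triplicate.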
# [5] = G protein-coupled receptor (GPCR) small molecule agonists, calcium flux assay: HEK293 wild type cell line counter screen (AID 1920065)
# How it was run: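 Wild-type HEK293 cells plated 18 h, loaded with calcium dye 1 h at 37 C, then compounds added in agonist mode (ATP as positive control). Kinetic fluorescence Ex/Em 480/540 recorded 3 min at 1 sec intervals; 15 concentrations, triplicate.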
# [6] = p53 small molecule agonists, cell-based qHTS assay with human liver microsomes (AID 1963577);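 also: p53 response element beta-lactamase reporter cells with liver microsomes plus NADPH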
# How it was run: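 p53RE-bla cells; 5 h settle, 37 C/5% CO2; cpd + HLM 0.5 mg/mL + NADPH 0.5 mg/mL (final); 16 h 37 C; LiveBLAzer 2 h RT dark; fluorescence readout.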
# [7] = p53 small molecule agonists, cell-based qHTS assay with rat liver microsomes (AID 1963578)
# How it was run: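 Rat liver microsome activation: microsomes 0.5 mg/mL, NADPH 0.5 mg/mL final; p53RE-bla cells, 16 h 37 C; LiveBLAzer readout, 2 h RT dark.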
# [8] = p53 small molecule agonists, cell-based qHTS assay with human liver microsomes: qHTS cell viability counter screen (AID 1963579); also: nearly all actives have a fitted effect of over 45% in size
# How it was run: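 Luminescent CellTiter-Glo read-out, 30 min at room temperature, gauged cytotoxicity in p53RE-bla cells exposed 16 h at 37 C to DMSO-dissolved compounds with metabolic activation by human liver microsomes and NADPH, each 0.5 mg/mL final.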
# [9] = p53 small molecule agonists, cell-based qHTS assay with rat liver microsomes: qHTS cell viability counter screen (AID 1963580); also: nearly all actives have a fitted effect of over 45% in size
# How it was run: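 p53RE-bla HCT-116 cells were exposed 16 h at 37 C to compounds with rat liver microsomes (0.5 mg/mL) and NADPH (0.5 mg/mL). Viability was measured in the same wells as ATP content by CellTiter-Glo luminescence.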
# [10] = p53 small molecule agonists, cell-based qHTS assay: qHTS cell viability counter screen (AID 1963581); also: nearly all actives have a fitted effect of over 45% in size
# How it was run: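 p53RE-bla HCT-116 cells, compounds added 5 h after plating and incubated 16 h at 37 C. Cytotoxicity measured in the same wells as intracellular ATP by CellTiter-Glo luminescence after 30 min at room temperature.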
# [11] = p53 small molecule agonists, cell-based qHTS assay (AID 1963582; active = well fitted activation curve with a large enough effect in the signal ratio in the repeat runs, not every such curve was filed as active; the % refers to the signal ratio)
# How it was run: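 p53RE-bla reporter cells, compounds added in DMSO after 5 h plating, incubated 16 h at 37 C. Beta-lactamase read via 2 h room-temperature LiveBLAzer B/G FRET substrate, fluorescence intensity.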
# [12] = target: 5-hydroxytryptamine receptor 2A (Homo sapiens) (UniProt P28223); test: 5-hydroxytryptamine receptor 2A (HTR2A) small molecule antagonists, cell-based qHTS assay (AID 1963586); also: nearly all actives have a fitted effect of over 45% in size
# How it was run: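 Antagonist-mode intracellular calcium assay: DOI (4 nM) added after 5 min compound pre-incubation at room temperature to dye-loaded HTR2A-CHO cells. Fluorescence followed for 3 min, sampled every second.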
# [13] = target: 5-hydroxytryptamine receptor 2A (Homo sapiens) (UniProt P28223); test: 5-hydroxytryptamine receptor 2A (HTR2A) small molecule agonists, cell-based qHTS assay (AID 1963587); also: nearly all actives have a fitted effect of over 30% in size
# How it was run: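 CHO cells stably expressing human HTR2A, plated 18 h, loaded with calcium dye 1 h at 37 C. Agonist mode: compounds added and intracellular calcium fluorescence recorded kinetically for 2 min at 1 sec intervals.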
# [14] = target: Muscarinic acetylcholine receptor M1 (Homo sapiens) (UniProt P11229); test: Cholinergic receptor muscarinic 1 (CHRM1) small molecule antagonists, cell-based qHTS assay (AID 1963588); also: nearly all actives have a fitted effect of over 40% in size; also: potency is read from the fitted curve at half-maximal effect
# How it was run: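 CHRM1-CHO calcium-flux assay, antagonist mode. Cells were seeded 18 h, dye-loaded 1 h at 37 C and given compound for 5 min at RT, then acetylcholine was added at 50nM. FDSS fluorescence was read 3 min; 15 concentrations, three runs.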
# [15] = target: Muscarinic acetylcholine receptor M1 (Homo sapiens) (UniProt P11229); test: Cholinergic receptor muscarinic 1 (CHRM1) small molecule agonists, cell-based qHTS assay (AID 1963589); also: nearly all actives have a fitted effect of over 35% in size
# How it was run: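 CHO cells stably expressing human CHRM1 were loaded with calcium dye for 1 h at 37 C, then compound was added in agonist mode. Intracellular calcium fluorescence was followed kinetically at 1 s intervals. Fifteen concentrations were tested in three independent runs.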
# [16] = cAMP Responsive Elements (CRE) small molecule agonists, cell-based qHTS assay (AID 1963590)
# How it was run: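 CRE-bla HEK 293T cells, 2,000/well in DMEM with 10% dialyzed FBS and 25 mM HEPES, pre-incubated 18 h at 37 C, then exposed to compound 3 h at 37 C. Beta-lactamase reporter read with LiveBLAzer B/G FRET substrate after 2 h at room temperature.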
# [17] = cAMP Responsive Elements (CRE) small molecule antagonists, cell-based qHTS assay (AID 1963591; active = well fitted inhibition curve with a large enough effect in the signal ratio in the repeat runs, not every such curve was filed as active; the % refers to the signal ratio)
# How it was run: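 CRE-bla HEK293T cells plated 18 h, then given compound plus NKH477 at 0.25 uM final for 3 h at 37C. Beta-lactamase reporter read with LiveBLAzer B/G FRET substrate after 2 h at room temperature.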
# [18] = target: Beta-2 adrenergic receptor (Homo sapiens) (UniProt P07550); test: Adrenergic beta2 receptor (ADRB2) small molecule antagonists, cell-based qHTS assay (AID 1963592); also: nearly all actives have a fitted effect of over 50% in size; also: potency is read from the fitted curve at half-maximal effect
# How it was run: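 Cells (CHO, stable ADRB2 overexpression) incubated 18-20hr at 37C; compounds added from DMSO; agonist mix (1nM isoproterenol, 100uM IBMX, 25uM Ro-20-1724) added; 0.5hr RT; d2-cAMP and anti-cAMP-cryptate added; 1hr RT; 665/615 nm read.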
# [19] = target: Beta-2 adrenergic receptor (Homo sapiens) (UniProt P07550); test: Adrenergic beta2 receptor (ADRB2) small molecule agonists, cell-based qHTS assay (AID 1963593);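 also: CHO cells stably overexpressing human ADRB2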
# How it was run: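 CHO cells stably over-expressing ADRB2 were plated overnight at 37C, then dosed with compounds plus a stimulation mix containing 100uM IBMX and 25uM Ro-20-1724 for 0.5hr at room temperature. cAMP was measured by HTRF competition, 1hr.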
# [20] = target: D(2) dopamine receptor (Homo sapiens) (UniProt P14416); test: Dopamine D2 receptor (DRD2) small molecule agonists, cell-based qHTS assay (AID 1963594); also: nearly all actives have a fitted effect of over 35% in size
# How it was run: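 HEK293 cells stably expressing human DRD2, pre-treated with PDE inhibitor Ro20-1724 (0.1 mM final) and compound 10 min at room temperature, then stimulated with NKH477 (200nM […]) for 30 min. cAMP read by HTRF (665/620 nm).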
# Chain of 5-hydroxytryptamine receptor 2A (Homo sapiens) (P28223 whole entry, looked up): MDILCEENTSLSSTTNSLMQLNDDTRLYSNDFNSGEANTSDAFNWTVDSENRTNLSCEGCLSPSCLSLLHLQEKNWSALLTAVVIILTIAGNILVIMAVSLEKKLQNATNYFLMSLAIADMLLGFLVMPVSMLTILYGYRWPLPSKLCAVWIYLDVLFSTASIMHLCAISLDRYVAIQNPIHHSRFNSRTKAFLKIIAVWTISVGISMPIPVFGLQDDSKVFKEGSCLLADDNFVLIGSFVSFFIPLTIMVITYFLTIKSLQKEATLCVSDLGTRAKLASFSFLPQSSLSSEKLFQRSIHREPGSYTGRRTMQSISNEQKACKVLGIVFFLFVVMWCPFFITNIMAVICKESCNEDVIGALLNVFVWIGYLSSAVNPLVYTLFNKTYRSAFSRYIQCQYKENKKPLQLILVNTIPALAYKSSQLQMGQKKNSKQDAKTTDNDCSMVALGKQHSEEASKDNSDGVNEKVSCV
# Chain of KiSS-1 receptor (Homo sapiens) (Q969F8 whole entry, looked up): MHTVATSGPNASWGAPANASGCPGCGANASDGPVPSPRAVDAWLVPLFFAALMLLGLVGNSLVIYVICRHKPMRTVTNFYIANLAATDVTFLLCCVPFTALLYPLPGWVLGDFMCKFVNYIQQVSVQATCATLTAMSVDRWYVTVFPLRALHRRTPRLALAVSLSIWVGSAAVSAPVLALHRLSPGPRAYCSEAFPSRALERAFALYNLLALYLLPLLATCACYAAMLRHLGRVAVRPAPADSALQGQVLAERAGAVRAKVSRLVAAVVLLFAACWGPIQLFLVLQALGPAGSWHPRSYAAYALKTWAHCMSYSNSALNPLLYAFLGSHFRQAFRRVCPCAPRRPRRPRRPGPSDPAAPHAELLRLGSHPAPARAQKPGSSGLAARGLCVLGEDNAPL
# Chain of D(2) dopamine receptor (Homo sapiens) (P14416 whole entry, looked up): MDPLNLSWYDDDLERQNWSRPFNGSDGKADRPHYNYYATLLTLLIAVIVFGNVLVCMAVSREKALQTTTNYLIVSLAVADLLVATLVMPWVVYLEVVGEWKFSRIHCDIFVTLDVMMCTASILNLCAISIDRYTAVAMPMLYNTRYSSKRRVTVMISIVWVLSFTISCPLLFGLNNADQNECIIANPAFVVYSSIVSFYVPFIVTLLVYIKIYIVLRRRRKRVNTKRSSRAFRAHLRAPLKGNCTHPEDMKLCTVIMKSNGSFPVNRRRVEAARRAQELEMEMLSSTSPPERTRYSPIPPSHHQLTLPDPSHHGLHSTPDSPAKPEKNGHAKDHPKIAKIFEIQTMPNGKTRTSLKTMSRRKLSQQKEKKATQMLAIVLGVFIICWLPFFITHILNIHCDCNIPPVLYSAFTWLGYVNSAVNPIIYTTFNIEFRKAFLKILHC
# Chain of Gonadotropin-releasing hormone receptor (Homo sapiens) (P30968 whole entry, looked up): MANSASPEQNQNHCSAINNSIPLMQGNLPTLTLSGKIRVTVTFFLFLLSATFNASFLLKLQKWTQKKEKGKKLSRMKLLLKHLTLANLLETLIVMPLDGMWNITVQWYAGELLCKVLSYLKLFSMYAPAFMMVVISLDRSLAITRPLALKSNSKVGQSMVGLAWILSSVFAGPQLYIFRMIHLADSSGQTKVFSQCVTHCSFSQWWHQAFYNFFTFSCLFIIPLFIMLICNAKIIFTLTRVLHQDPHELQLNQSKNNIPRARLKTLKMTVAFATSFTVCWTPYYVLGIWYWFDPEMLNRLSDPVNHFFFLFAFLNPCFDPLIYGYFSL
# Chain of Beta-2 adrenergic receptor (Homo sapiens) (P07550 whole entry, looked up): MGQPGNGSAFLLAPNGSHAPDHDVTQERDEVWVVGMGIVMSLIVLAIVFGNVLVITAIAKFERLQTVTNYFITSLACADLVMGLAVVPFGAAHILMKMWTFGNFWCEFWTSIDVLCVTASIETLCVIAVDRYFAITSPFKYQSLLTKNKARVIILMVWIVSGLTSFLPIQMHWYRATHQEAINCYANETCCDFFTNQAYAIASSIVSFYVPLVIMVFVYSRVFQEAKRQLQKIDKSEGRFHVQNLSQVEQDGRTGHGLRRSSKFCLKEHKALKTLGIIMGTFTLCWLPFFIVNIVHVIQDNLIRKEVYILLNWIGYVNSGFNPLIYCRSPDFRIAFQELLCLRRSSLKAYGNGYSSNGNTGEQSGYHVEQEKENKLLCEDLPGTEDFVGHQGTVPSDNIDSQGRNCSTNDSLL
# Chain of Muscarinic acetylcholine receptor M1 (Homo sapiens) (P11229 whole entry, looked up): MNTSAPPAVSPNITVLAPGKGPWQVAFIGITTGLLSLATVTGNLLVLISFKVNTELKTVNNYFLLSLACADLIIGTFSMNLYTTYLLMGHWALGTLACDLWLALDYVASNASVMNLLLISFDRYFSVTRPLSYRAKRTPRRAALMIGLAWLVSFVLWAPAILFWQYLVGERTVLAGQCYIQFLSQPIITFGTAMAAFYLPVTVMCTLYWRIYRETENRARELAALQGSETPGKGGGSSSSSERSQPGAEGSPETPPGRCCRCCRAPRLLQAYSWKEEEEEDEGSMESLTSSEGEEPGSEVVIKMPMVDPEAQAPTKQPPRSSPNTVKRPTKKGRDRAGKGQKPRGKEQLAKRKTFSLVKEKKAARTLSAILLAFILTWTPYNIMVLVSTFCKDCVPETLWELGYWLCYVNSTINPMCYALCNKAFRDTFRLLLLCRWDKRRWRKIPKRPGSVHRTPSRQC
SMILES,Potency [1],Potency [2],Potency [3],Potency [4],Potency [5],Potency [6],Potency [7],Potency [8],Potency [9],Potency [10],Potency [11],Potency [12],Potency [13],Potency [14],Potency [15],Potency [16],Potency [17],Potency [18],Potency [19],Potency [20]
COc1ccccc1N=Nc1c(S(=O)(=O)O)cc2cc(S(=O)(=O)O)cc(NC(C)=O)c2c1O,40.7 µM (active),inactive,inactive,inactive,inactive,inactive,inactive,inactive,inactive,inactive,inactive,inactive,inactive,inactive,inactive,inactive,inactive,–,–,–
CCCCOCCOCCOCCO,inactive,inactive,inactive,inactive,inactive,inactive,inactive,inactive,inactive,inactive,inactive,inactive,inactive,inactive,inactive,inactive,inactive,30.3 µM (active) and inactive,inactive,inactive
C1CSCCS1,inactive,inactive,inactive,inactive,inactive,inactive,inactive,inactive,inactive,inactive,inactive,inactive,inactive,inactive,inactive,inactive,inactive,inactive,inactive,inactive
COc1cc(C(=O)N2CCCCCCC2)cc(OC)c1OC,inactive,inactive,inactive,inactive,inactive,inactive,inactive,inactive,inactive,inactive,inactive,inactive,inactive,inactive,inactive,inactive,inactive,inactive,inactive,inactive
CC(=O)NCc1c(I)c(NC(C)=O)c(I)c(C(=O)O)c1I,inactive,inactive,inactive,inactive,inactive,inactive,inactive,inactive,inactive,inactive,inactive,inactive,inactive,inactive,inactive,inactive,inactive,inactive,inactive,inactive
CCCCCC=O,inactive,inactive,inactive,inactive,inactive,inactive,inactive,inactive,inactive,inactive,inactive,inactive,inactive,inactive and 11.9 nM (active),inactive,inactive,inactive,inactive,inactive,inactive
CS(C)(=O)=O,inactive,inactive,inactive,inactive,inactive,inactive,inactive,inactive,inactive,inactive,inactive,inactive,inactive,inactive,inactive,inactive,inactive,inactive,inactive,inactive

# Reference: PubChem BioAssay (Tox21)
